# Assay outcomes: PubChem BioAssay, National Center for Advancing Translational Sciences (NCATS)
# miR-21 reporter: qHTS Assay for Modulators of miRNAs and/orActivators of miR-21 | HeLa miR-21 FLuc reporter, luciferase, 48 h | Potency, µM (doses to about 38.3 µM), most hits filed as activators | 340,000 tested, under 10 active | AID 2288, 2010;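 also: miR-21 action dims this reporter so a rising signal means less miR-21 action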
#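 HeLa miR-21-FLuc reporter line, endogenous miR-21; 2000 cells/well in DMEM/10% FBS; compound titration up to ~40uM final, 48 h, 37 degree Celsius; luciferase detection reagent, 15 min lysis, CCD luminescence.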
# TrxR1 substrate: qHTS Assay for Substrates of Mammalian Selenoprotein Thioredoxin Reductase 1 (TrxR1): qHTS; purified TrxR1 substrate turnover, NADPH consumption readout; Potency, µM (doses to about 114 µM); 390,000 compounds, 0.01% hits; AID 588456, 2011; also: nearly all actives have a fitted effect of over 50% in size
# Target sequence (O89049 whole entry, looked up): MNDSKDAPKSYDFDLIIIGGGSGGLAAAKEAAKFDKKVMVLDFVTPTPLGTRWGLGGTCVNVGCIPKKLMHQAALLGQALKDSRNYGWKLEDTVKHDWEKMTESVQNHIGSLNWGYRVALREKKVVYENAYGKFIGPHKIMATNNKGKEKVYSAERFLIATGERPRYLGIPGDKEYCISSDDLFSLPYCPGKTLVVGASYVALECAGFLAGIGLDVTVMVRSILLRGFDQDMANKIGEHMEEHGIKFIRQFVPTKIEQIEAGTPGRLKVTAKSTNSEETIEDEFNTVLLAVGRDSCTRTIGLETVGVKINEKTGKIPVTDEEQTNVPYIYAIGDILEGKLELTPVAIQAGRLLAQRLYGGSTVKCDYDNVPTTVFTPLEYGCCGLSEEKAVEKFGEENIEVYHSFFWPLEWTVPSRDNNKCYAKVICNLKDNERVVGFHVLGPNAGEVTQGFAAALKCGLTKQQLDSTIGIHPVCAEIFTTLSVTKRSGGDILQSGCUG
#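 Rat TrxR1, dispensed at 90 nM, was prereduced with 400 uM NADPH (final) for 5 min at ~22 deg C, then incubated with compound 15 min before 400 uM selenite. A first-read NADPH fluorescence drop versus no-compound background flagged substrates.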
# TrxR1 inh: qHTS Assay for Inhibitors of Mammalian Selenoprotein Thioredoxin Reductase 1 (TrxR1): qHTS | recombinant rTrxR1, NADPH fluorescence consumption, selenite substrate | 390,000 compounds, 1% hits | Thioredoxin reductase 1, cytoplasmic (Rattus norvegicus), O89049 | Potency, µM (top dose mostly 114 µM), hits mostly inhibitors; also: nearly all actives have a fitted effect of over 65% in size
#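 Rat TrxR1 (90 nM in the dispensed reagent) was pre-reduced with 400 uM NADPH for 5 min at room temperature, then incubated with compound for 15 min. After 400 uM selenite was added, NADPH fluorescence (Ex 340/Em 450 nm) was followed for 8 min.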
# ClpP mod: qHTS Assay for Activators of ClpP. Potency, µM (series often up to 57.5 µM). ATP-dependent Clp protease proteolytic subunit (Bacillus subtilis (strain 168)), P80244. 340,000 compounds, 1.9% hits. AID 651965, 2013. purified B. subtilis ClpP, FRET peptide cleavage, 20 min; active = well fitted falling curve with a large enough effect; inconclusive = small, poorly fitted or top-dose-only effect; inactive = no such curve, though single readings can be large or run the other way; also: the source files actives as falling curves though it sought activators and does not explain the sign; nearly all actives have a fitted effect of over 65% in size
#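 Buffer: 100 mM Tris/HCl pH8, 100 mM KCl, 0.05% low protease BSA, 2.5% glycerol, 0.01% Tween-20. ClpP 10 microg/mL final; 20 min RT; delta FRET normalized to ADEP and DMSO controls.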
# Anesthetic bind: qHTS Assay for Identification of Novel General Anesthetics. Ferritin light chain (Equus caballus), P02791. apoferritin/1-aminoanthracene competitive binding, fluorescence. Potency, µM (top dose mostly 77.5 µM), hits mostly inhibitors. 350,000 compounds, 0.074% hits; also: nearly all actives have a fitted effect of over 20% in size
# Target sequence (P02791 2-175 limits assumed): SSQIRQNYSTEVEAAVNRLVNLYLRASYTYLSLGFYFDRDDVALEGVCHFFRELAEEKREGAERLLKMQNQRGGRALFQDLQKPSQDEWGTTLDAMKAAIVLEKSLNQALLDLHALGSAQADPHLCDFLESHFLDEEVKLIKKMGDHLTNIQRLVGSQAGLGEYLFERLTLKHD
#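 Horse-spleen apoferritin (10 uM) in 50% saturated 1-aminoanthracene in PBS was incubated 10 min at room temperature with compound. Fluorescence (ex 380, em 535 nm) was normalized to free and bound 1-AMA, with concentration-response fitted by a four-parameter Hill equation.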
# Numbers stand for hits; 0 = inactive; ? = inconclusive; - = not tested or not shown; ! = a repeat was not active; [ ] = another dose, or the depositor's remark. In the library only some 2.5% were active in any assay of this set; here they are far more common. Unless noted, calls follow the shape of the dose curve; as a rule, active = well fitted curve in the direction sought with a large enough effect; inconclusive = small, poorly fitted or top-dose-only effect, or another doubt; inactive = no such curve, though single readings can be large; an effect the other way counts as inactive or inconclusive.
SMILES,miR-21 reporter,TrxR1 substrate,TrxR1 inh,ClpP mod,Anesthetic bind
Cc1cccc(-c2nc(CS(=O)CC(=O)N3CCc4ccccc4C3)c(C)o2)c1 (configuration not stated),0,0,12.6µM,0,0
CN(C)c1ccc(CNC(=O)C2CCCN(S(=O)(=O)c3ccc4c(c3)CCCC(=O)N4)C2)cc1 (configuration not stated),0,0,0,0,0
CCN(CC)S(=O)(=O)c1nnc(NC(=O)c2ccco2)s1,0,0,0,-,0
O=C(CCN1CCN(c2ccc([N+](=O)[O-])cc2)CC1)c1ccc(Cl)cc1,0,0,7.1µM,-,0
CCOC(=O)Cc1c(C)nc2c(-c3ccccc3)c(C)[nH]n2c1=O,0,0,0,28.2µM,0
O=C(CSc1nc2ccccc2c(=O)[nH]1)c1ccc(O)cc1O,0,0,0,0,0
CCN(CC)C(=O)CSc1nc(-c2ccccc2)cc(-c2ccc(OC)cc2)c1C#N,0,0,0,?,0
CC(/C=C/c1ccc(Cl)o1)=C\C(=O)O,0,0,?,0,0
Cc1cccc(-c2nc(CS(=O)CC(=O)N3CC(C)CC(C)C3)c(C)o2)c1 (configuration not stated),0,0,39.8µM,0,0
CCNc1nc(OC)nc(Oc2ccc(=O)[nH]n2)n1,0,0[11.4 µM],0,0,0
Cc1cccc(/C=C/c2cccs2)n1,-,0,0,0,-
C=C(C)C(=O)Nc1cccc(C2=NOC3(C2)C[C@@H](C(N)=O)N(C(=O)C(=C)C)C3)c1 (some centres not stated),0,0,0,0,0
CCOC(=O)COc1c(C(=O)OC)sc2ncccc12,0,0,0,25µM,0
Cc1ccc(C(=O)Nc2cc(Cl)ccc2N2CCCCC2)s1,0,0,0,?,0
COc1ccc(Cl)cc1NC(=O)c1cc(S(=O)(=O)NC2CCCCCC2)ccc1F,0,0,0,?,0
CCCCCCCC/C=C\CCCCCCCCCCCC(=O)O,-,-,-,-,0
Cc1ccc(S(=O)(=O)N2CCN(c3nc(-n4ccnc4)nc4ccccc34)CC2)cc1,-,0,0,?,-
Cc1nc(N2CCCC2)ncc1C(=O)NCc1ccc(F)cc1,0,0,0,0,0
Cc1ccsc1C(=O)OCC(=O)NCc1ccco1,0,0,0,3.2µM,0
CC(C)c1cc(-c2nc(-c3cccc(Cl)c3)no2)n[nH]1,0,0,0,0,?
Cc1noc(C)c1CSCC(=O)Nc1cc(Cl)ccc1N1CCCCC1,-,0,0,25.1µM,-
CC1=C(c2ccc(C(C)C)cc2)S(=O)(=O)N=C1N1CCC(C(=O)NCc2ccccc2)CC1,0,0,0,0,0
Cc1ccc(/C=C/C(=O)NCc2ccco2)o1,0,-,-,-,0
O=C(CC1Sc2ccccc2NC1=O)Nc1cccc(C(F)(F)F)c1 (configuration not stated),0,0,0,0,0
Cc1ccccc1Cc1c(C)nc2c(-c3ccccc3)c(C)[nH]n2c1=O,?,0,0,0,0
SMILES,miR-21 reporter,TrxR1 substrate,TrxR1 inh,ClpP mod,Anesthetic bind
CCN(CC(=O)Nc1c(F)cccc1F)C(=O)c1cn2ccccc2n1,-,0,0,?,-
COCCOC(=O)C1=C(C)NC2=C(C(=O)CC(C)(C)C2)C1c1cccnc1 (configuration not stated),0,0,0,28.2µM,0
Cc1csc(=O)n1CC(=O)OCc1nnc(-c2ccc([N+](=O)[O-])cc2)o1,-,0,0,0,-
O=C(c1ccccc1)c1cccc(NC(=O)c2ccc(Br)o2)c1,0,0[11.4 µM],0[11.4 µM],0,?
CCC(C)NC(=O)c1cn(-c2cccc(C)n2)cn1 (configuration not stated),0,0,0,31.6µM,0
CN1CC=C2C(C#N)=C(N)C(C#N)(C#N)[C@H](c3cccs3)[C@H]2C1,0,0,?,0,0
CC(=O)OCC1=C[C@H]2[C@@H]3C(C)(C)[C@]3(OC(C)=O)C[C@@H](C)[C@]2(O)[C@@H]2C=C(C)C(=O)[C@@]2(O)C1,-,-,-,-,0
CCCC1C2CN(C(C)C)CC=C2C(C#N)=C(N)C1(C#N)C#N (configuration not stated),0,0,?,28µM,0
Cc1ccc(S(=O)(=O)CS(=O)(=O)c2ccc(C)cc2)cc1,-,0[11.4 µM],0[11.4 µM],0,-
O=C(c1ccccc1F)N(Cc1cccnc1)Cc1cc2cc3c(cc2[nH]c1=O)OCCO3,0,0,0,-,0
Cc1ccc(/C=C/C(=O)Nc2ccncc2)o1,0,0,79µM,?,0
CCOc1ccc(CCNC(=O)c2nn(C)c3c2CSc2ccccc2-3)cc1,0,0,0,0,0
CCOC(=O)c1cnn(-c2nc(-c3ccccc3F)cs2)c1C(F)(F)F,0,0,0,35µM,?
Cc1nn(C)c(C(=O)NNC(=S)NCc2ccco2)c1Cl,0,0,?,0,0
CN(C)c1oc(-c2ccc(OCc3ccccc3)cc2)nc1C#N,0,0,0,12.6µM,0
CCc1c(C)nc2c(-c3ccccc3)c[nH]n2c1=O,0,0,0,-,0
COCCN(C(=O)COC(=O)/C=C/c1ccc(SC)cc1)c1c(N)n(Cc2ccccc2)c(=O)[nH]c1=O,-,0,0,22µM,-
CC(=O)NS(=O)(=O)c1ccc(NC(=O)/C=C/c2ccc(C)o2)cc1,0,0,16µM,-,0
O=C(CCN1CCN(c2ccccc2)CC1)c1ccc(Cl)cc1,0,0,1.6µM,0,0
CCOC(=O)Cc1c(C)nc2cc(-c3ccc(C)cc3)[nH]n2c1=O,0,0,0,15.8µM,0
Cc1cc(=O)[nH]c(SCC(=O)c2ccc(O)c(O)c2)n1,0,0,56µM,-,0
COC(=O)C1=C(C)N(c2ccc(Cl)c(Cl)c2)C(=O)C1,0,0,50µM,0,0
Fc1ccc(Nc2ncnc3c2nc2n3CCCCC2)c(F)c1,0,0,0,0,0
O=C(Nc1cccc(C(=O)N2CCN(c3ccc(F)cc3)CC2)c1)c1nsc2ccccc12,0,0,0,0,?
CCN(C(=O)COC(=O)/C=C/c1ccco1)c1c(N)n(Cc2ccccc2)c(=O)[nH]c1=O,-,0,50µM,0,-
O=[N+]([O-])c1ccc(/C=N/N=C/c2ccc([N+](=O)[O-])o2)o1,?,0,2.5µM,0,0
CCCN(CC(=O)Nc1ccccc1C)C(=O)c1cn2ccccc2n1,-,0,0,32µM,-
COc1ccc(S(=O)(=O)NCC(c2ccco2)N2CCN(c3ccccc3F)CC2)cc1C (configuration not stated),0,0,0,0,0
COc1ccc(OCc2ccc(-c3nc(C#N)c(N4CCC(C(N)=O)CC4)o3)o2)cc1,0,0,0,35.5µM,0
O=S(=O)(C/C(=C/CO)S(=O)(=O)c1ccccc1)c1ccccc1,?,0,2.24µM,0,0
